The chains are these.
T1: UNK ZnF1-3 (human, UniProt Q9C0B0 31-174)
T1 sequence: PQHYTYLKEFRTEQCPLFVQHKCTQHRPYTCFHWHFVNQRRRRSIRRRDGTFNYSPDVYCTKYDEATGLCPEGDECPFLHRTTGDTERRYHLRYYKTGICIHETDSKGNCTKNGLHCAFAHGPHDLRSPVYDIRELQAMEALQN

B1: 1003750_1005305_5821_CDS_ENSG00000060237_ENST00000535572|human|control|control (ssRNA)
RNA: GGGAGUUCUACAGUCCGACGAUCAUGAACAGACUUUGCAUCUUCUGACUUAUUUUUACCCUCUUUCUGGGCACCGUCUGCUGCAACAGAAACCUGAAAUCGUCCCAUCUUAAAAACACCAGCUCCUGAACUAGUUGCUAGGACCAACAGAGGAUUGAGCAUCA
B2: 9430860_9430980_9933_3pUTR_ENSMUSG00000040209_ENSMUST00000041124|mouse|control|control (ssRNA)
RNA: GGGAGUUCUACAGUCCGACGAUCUUUAAAAAGAACCAACUACUAUUUGACUCUAACCCAAUCCUUCAGUAUCUGGUAUGCGCUUUGUUUUUUCCCUUGCUAACACUAGGCCCUUUCUGUGCACUGCCAGCCAAGCACAGGCAGCAACAGAGGAUUGAGCAUCA
B3: 93812015_93812135_631_5pUTR_ENSG00000117505_ENST00000370272|human|control|control (ssRNA)
RNA: GGGAGUUCUACAGUCCGACGAUCGAUUUCUCAAAAAGUCGCCCUCGGAGAGUGAUCCCGGGGGGUGCUUUGCGAAGAGGGUGCAGAAAAUGAACGGAGGAGCAGCUGGCUUGAGGGCUGGGAACACUCGCGUGUGUGAGAGAUCAACAGAGGAUUGAGCAUCA
B4: chr5:128448638:128448639:+_ENSG00000066583_ENST00000173527|hu_mus|hu_hu_hu_mus_False|28_28 (ssRNA)
RNA: GGGAGUUCUACAGUCCGACGAUCGGCACUCGCCUUAAUUAGGUUCUGAAUUUCCUUGAACUUCGGGUGGUCUUUGUCAGCCACCAGCUGUAGGAGGACAGCCUCACUCGUGGUCACGAUGAUCCCAGUGCGGGCAAGACGCUCCAACAGAGGAUUGAGCAUCA
B5: chr2:47635579:47635580:+_ENSG00000095002_ENST00000543555|hu_hu|motif|central (ssRNA)
RNA: GGGAGUUCUACAGUCCGACGAUCACUCUAUACUGACGAACCAGAAGAAGAUCUUUUACAAAAGAUUCAAAAUUCAUUUUACGGAGCACAACACUCUGCAGAUUCUUUGCUCCUGCCGGCCCCAUGUACUUGAUCACCCCCUGGCAACAGAGGAUUGAGCAUCA
B6: chr10:60895279:60895280:-_ENSMUSG00000020091_ENSMUST00000020288|mus_mus|FALSE|FALSE (ssRNA)
RNA: GGGAGUUCUACAGUCCGACGAUCACUGGAAGAUGUUUUGUUAAAAAAGUUGUAGUUCAAAAUUGUACUGAAAACUUAUCUAAAAAUAGGUCUGUAGUCAUCUUAAAAAUAAAAGGUCUCUCCUCUGAUAAGGAGAGACUGAUACAACAGAGGAUUGAGCAUCA
B7: chr4:117881997:117881998:-_ENSMUSG00000033295_ENSMUST00000150096|mus_hu|FALSE|FALSE (ssRNA)
RNA: GGGAGUUCUACAGUCCGACGAUCCAGAAGUCAUACAAAAUAAGGAUCCAAAGUGAACUCAAGAAAAAAAAAAACAAAACAAAAUAAACCCCAACCCCUACAGUGGCCCAUUCUGCAGAUACGGAUUCGCGAAAGGAAAAAUCACAACAGAGGAUUGAGCAUCA
B8: chr9:15453159:15453160:+_ENSG00000164975_ENST00000490969|hu_hu|FALSE|FALSE (ssRNA)
RNA: GGGAGUUCUACAGUCCGACGAUCAUGAUGCACAAGCCUUAUGUCAGUAAUGACAAUGACAUGUUCACAGUCUCCCUGAUGACAGUAUAAGUAAGGAAAACCCAGUUUAAUACACAAGUCAUUGAAGGUGAAAUCUUCCAUUCUCAACAGAGGAUUGAGCAUCA
B9: chr6:48548902:48548903:+_ENSMUSG00000052751_ENSMUST00000163452|mus_mus|FALSE|FALSE (ssRNA)
RNA: GGGAGUUCUACAGUCCGACGAUCAAGGAACAAAACAAGACCCAGUAGGCAGAAGUCAUAGGAAAGCAGAAUCCAAUCACUAUAAGUAAGAAAUGUCUAACAAUUAGACUCGCCCUACGAUAGAAGUAGUGCCUUCUGGAGGUACAACAGAGGAUUGAGCAUCA
B10: chr15:12740188:12740189:-_ENSMUSG00000022195_ENSMUST00000057256|mus_hu|FALSE|FALSE (ssRNA)
RNA: GGGAGUUCUACAGUCCGACGAUCAUAAAUGAAGUAUGAAUGAAUCUCAUACAGCUCAACAGACCUGGGGGAAAAGUGAAGACAAACAAACAAACAAACAAAAAAAAAAACAAAACCCUAAAAAAUACUUAAGGAAGACAGAUACAACAGAGGAUUGAGCAUCA
B11: chr4:103718443:103718444:-_ENSG00000109332_ENST00000394803|perfect_dup|FALSE|FALSE (ssRNA)
RNA: GGGAGUUCUACAGUCCGACGAUCAAAGCUGGAAGAACUUAAGUCUUCUCAGAUGAGCAUGUGAAUGAAUGGAGGGAGGUAAACAAAAAAUAAAAUUAAAAAAGAUGAGGUCUGAUAGGGGAGCAGCCGGAUAAGAAAAUCAAACAACAGAGGAUUGAGCAUCA
B12: 176792147_176792267_4022_3pUTR_ENSG00000144320_ENST00000272748|human|control|control (ssRNA)
RNA: GGGAGUUCUACAGUCCGACGAUCACAUGAUAGGGAGUAAAAGGCAGAGGCCAGCUUCAGAUGGGGAGUUUGGGAAGGCAUCUCUCUGAGGAGGCAAAAUUUAAGCUGAAAUCUGAGGCAGGAAAGGGCAUGGUCAGAGAACUGCAACAGAGGAUUGAGCAUCA
B13: 54500970_54501090_1431_3pUTR_ENSMUSG00000039156_ENSMUST00000071083|mouse|control|control (ssRNA)
RNA: GGGAGUUCUACAGUCCGACGAUCAGCUGCAUCUCAGCAUUUUGCCUCUUAAUAUUGUAGUACUGUACUUCAACUUCGUGUGUUAGCUGAAGCCAUUUCUGUAGUGCGUCAGGGACAGACCAGCUGCUUCUCAGUUCAAACUCCCAACAGAGGAUUGAGCAUCA
B14: chr2:217001844:217001845:+_ENSG00000079246_ENST00000392132|hu_hu|hu_hu_hu_mus_False|18_28 (ssRNA)
RNA: GGGAGUUCUACAGUCCGACGAUCACCAACUUGAGGAUUAGAUCUUUUGUCAUAAGCAUAUCGGACGAUGGCGACCAUGUUUAACUCAUCCAAAGCAUGAACGAGAGAGGAAAGUGCAACUGCAGCUGCCUCAUCAUCCUUUGCCAACAGAGGAUUGAGCAUCA

In all, about 24,000 sequences were measured (“enrichment r”: median about 0.99, highest 2% from about 3.7 on). Only a selection was taken, and the highest values are over-represented in it overall.

This passage reports binding signal results from publication PMC12136788.

This experiment deals with T1, UNK ZnF1-3. Kind of experiment: nsRBNS (natural sequence RNA bind-n-seq); RBNS binding buffer (assumed for nsRBNS): 25 mM Tris pH 7.5, 150 mM KCl, 3 mM MgCl2, 0.01% Triton X-100, 500 ug/ml BSA, 20 U/ml SUPERase-In, 4 C; UNK is unkempt and MSI1 is Musashi-1; names of the RNAs are library labels; protein concentration not given here; high values mean tight binding.
B1: the binding signal amounted to 1.34 enrichment R.

In turn, B2 displayed a binding signal of 0.957 enrichment R.

Consider B3, for which the binding signal is 1.73 enrichment R.

In the case of B4, the binding signal is 0.734 enrichment R.

B5 returned a binding signal of 1.41 enrichment R.

For B6, the binding signal came to 0.617 enrichment R.

B7 showed a binding signal of 7.45 enrichment R.

B8 had a binding signal of 1.02 enrichment R.

In the case of B9, the binding signal was found to be 2.2 enrichment R.

Take B10: the binding signal stood at 6.86 enrichment R.

For B11, the binding signal came to 21.1 enrichment R.

On to B12, for which the binding signal was 3.56 enrichment R.

For the molecule B13, the binding signal was 1.01 enrichment R.

Molecule B14 registered a binding signal of 1.42 enrichment R.
